Out of some 350,000 compounds screened, about 31,000 (8.9%) were called active. Entries that show only a call come without a potency. Another 15% or so got no clear call; they are omitted. The sample holds actives, similar compounds and a random draw of the others, so the mix is not that of the screen. Values without a mark were called inactive. The call rests on the fitted dose curve; in most records, active means well fitted inhibition curve with a large enough effect; inconclusive means small, poorly fitted or top-dose-only effect; inactive means no such curve, though single readings can be large or run the other way.
target: Histone-lysine N-methyltransferase EHMT2 (Homo sapiens) (UniProt Q96KQ7); assay: qHTS Assay for Inhibitors of Histone Lysine Methyltransferase G9a; details: G9a H3K9 monomethylation, AlphaScreen, 2 h; series mostly up to 59 µM; further: nearly all actives have a fitted effect of over 75% in size
Sequence (Q96KQ7 913-1193 limits assumed): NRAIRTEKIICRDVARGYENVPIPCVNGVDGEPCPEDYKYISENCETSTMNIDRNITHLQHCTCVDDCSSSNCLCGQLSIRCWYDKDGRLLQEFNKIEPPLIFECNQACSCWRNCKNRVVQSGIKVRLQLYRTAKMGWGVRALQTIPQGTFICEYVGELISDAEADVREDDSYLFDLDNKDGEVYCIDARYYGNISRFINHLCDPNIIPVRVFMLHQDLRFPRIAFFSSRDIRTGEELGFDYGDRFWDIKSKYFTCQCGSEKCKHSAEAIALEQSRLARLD
Outline: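 Step 1: enzyme (final 20 nM) with compound, 15 min RT. Step 2: substrate peptide 500 nM and SAM 20 uM, 2 h RT. Step 3: anti-H3K9me1 antibody and AlphaScreen beads, 10 min, then plate read.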
Potency means the concentration at half of the fitted maximal effect.

Structure (SMILES) | Potency | activity, negative = inhibition
CCCCN(CC(=O)Nc1cccc(S(=O)(=O)N2CCCC2)c1)Cc1nc2ccccc2c(=O)[nH]1 | 7.94 µM (active) | –
O=C1CC[C@H](O)CCN1[C@H](CSc1ccc(Br)cc1)Cc1ccccc1 | – | 11.1% [at 2.33 µM]
COCCNS(=O)(=O)c1cc(-c2nn3c(C)nnc3c3ccccc23)ccc1C | inactive | –
O=C(CN1CCN(c2ccccn2)CC1)NC1CCCCC1 | inactive | –
N#Cc1ccccc1S(=O)(=O)N1CCN(Cc2c(O)ccc3ccccc23)CC1 | – | -0.103% [at 2.33 µM]
Cc1cc2c(cc1C)C(c1cccc(OC(C)C)c1)CC(=O)N2 (centres undefined) | inactive | –
COc1ccc(Cl)cc1NC(=O)CNc1ccccc1F | 79.4 µM (active) | –
NS(=O)(=O)c1cc(C(=O)OCC(=O)NNC(=O)c2ccccc2)ccc1Cl | inactive | –
COc1cc(CNC(=O)c2cc3n(n2)CCCN(Cc2cccc(F)c2)C3=O)cc(OC)c1OC | inactive | –
O=C(COc1ccc(Cl)cc1)NCCS(=O)(=O)N1CCN(c2ccc(F)cc2)CC1 | inactive | –
Cc1ccc2nc(N3C(=O)C(O)=C(C(=O)c4ccco4)C3c3cccc(O)c3)sc2c1 (centres undefined) | 31.6 µM (active) | –
O=C(COC(=O)Cn1cnc2ccccc2c1=O)NCc1ccccc1Cl | inactive | –
CCOc1ccc(C(NC(=O)c2cc(OC)c(OC)c(OC)c2)c2cc(Cl)c3cccnc3c2O)cc1 (centres undefined) | inactive | –
CCCCCn1c(=O)[nH]c2cc(C(=O)Nc3cc(C)cc(C)c3)ccc2c1=O | inactive | –
O=C(Nc1ccccc1)Nc1nc2ccccc2s1 | inactive | –
CC(=O)N1CCN(c2ccc(NCc3ccc(C(C)C)cc3)cc2)CC1 | 14.1 µM (active) | –
COc1ccc(CNC(=O)CSc2n[nH]c(N)n2)cc1OC | 79.4 µM (active) | –
COc1ccc(OC)c(NC(=O)C2CCCN(S(=O)(=O)c3ccc4c(c3)CCCC(=O)N4)C2)c1 (centres undefined) | inactive | –
CCOC(=O)C1=C(N)N(c2ccc(C)cc2)C2=C(C(=O)CCC2)C1c1cccs1 (centres undefined) | inactive | –
CCOC(=O)N1CCN(CC(=O)Nc2cc(C)nn2-c2nc3ccccc3s2)CC1 | – | -49% [at 102 µM]
CCOc1cccc(NC(=O)c2ccc(F)c(S(=O)(=O)N(CC)c3cccc(C)c3)c2)c1 | inactive | –
CCc1ccccc1NC(=O)Cn1c(=O)n(CC2CCC(C(=O)NCCc3ccccc3)CC2)c(=O)c2ccccc21 (centres undefined) | inactive | –
Cc1nn(CC(=O)O)c(=O)c2cc3cc(F)ccc3n12 | inactive | –
COc1ccc(NC(=O)C(=O)NCc2ccco2)cc1 | inactive | –
Cc1ccc(C(=O)NC(=S)NCc2cccnc2)cc1 | inactive | –

Structure (SMILES) | Potency | activity, negative = inhibition
CC(CCc1ccccc1)NC(=O)COC(=O)c1ccc(F)cc1 (centres undefined) | – | -3.05% [at 102 µM]
Cc1n[nH]c(=O)c2c(NC(=O)CSc3ccccc3F)oc(C)c12 | 31.6 µM (active) | –
Cc1ccc(C(=O)NCCNS(=O)(=O)c2ccccc2)cc1 | inactive | –
CC1Cc2cc(S(=O)(=O)CCC(=O)Nc3ccc(F)c(Cl)c3)ccc2N1C(=O)C1CC1 (centres undefined) | inactive | –
Cc1cc(C)c2c3c(sc2n1)C(c1ccccc1)C(C#N)=C(N)O3 (centres undefined) | 14.1 µM (active) | –
O=C(NCc1ccccc1CN1CCCC1)c1cccc(S(=O)(=O)Nc2ccc(F)cc2)c1 | inactive | –
COc1ccc(-c2nc3sc(CCNC(=O)C(C)(C)C)c(C)n3n2)cc1 | inactive | –
Cc1cc(C)c[n+](-c2nc3ccccc3nc2[N-]S(=O)(=O)c2cccs2)c1 | inactive | –
O=C(COc1ccc(Cl)cc1)N(Cc1ccco1)Cc1ccco1 | inactive | –
CCN(CC(=O)Nc1ccc(NC(C)=O)cc1)C(=O)CSC(=S)N1CCCC1 | – | -6.65% [at 12.7 µM]
COc1ccc(CNC(=O)C(=O)N2CCC3(CC2)OCCN3S(=O)(=O)c2ccc(C)cc2)cc1 | inactive | –
c1nnc2c3c4c(sc3ncn12)CCC4 | inactive | –
CC(C)CC(=O)NCC(c1ccc2c(c1)OCO2)N1CCN(c2ccc(F)cc2)CC1 (centres undefined) | inactive | –
CCOc1ccccc1NC(=O)Cn1c2ncccc2c(=O)n1-c1ccc(C)c(C)c1 | inactive | –
C=CS(=O)c1sc(Cl)c(N2CCOCC2)c1[N+](=O)[O-] (centres undefined) | 1.58 µM (active) | –
CCOC(=O)[C@H]1[C@H]2COc3ccc(C)cc3[C@@H]2N2C(=O)CN(Cc3ccc(F)cc3)C(=O)[C@@]12C | – | 9.53% [at 0.501 µM]
c1ccc(CN2CCC(N=C3NN=C(c4ccc5c(c4)OCCO5)CS3)CC2)cc1 | – | -3.44% [at 12.7 µM]
O=C(Nc1ccc(Cl)cc1)C1c2cccc[n+]2CC(=O)N1Cc1ccc2c(c1)OCO2 (centres undefined) | 22.4 µM (active) | –
CCCNC(=S)N1CCC(NC(=O)c2ccc(OC)cc2)CC1 | inactive | –
COc1cc(NC(=O)c2ccc(-c3csc(C)n3)cc2)c(OC)cc1Cl | inactive | –
COc1cc(CNCCN(C)C)ccc1OCc1c(F)cccc1Cl | – | -50.1% [at 102 µM]
COc1cc(F)c(C2=CC(=O)CC(C)(C)C2)cc1F | – | -4.97% [at 0.501 µM]
Cc1ccc(-c2cc(=O)c3ccc(Cl)cc3[nH]2)cc1 | inactive | –
COc1ccc(/C=C/C(=O)NC(=S)N2CCCC(C(N)=O)C2)cc1 (centres undefined) | 79.4 µM (active) | –
COc1ccc(C(=O)ON=C2c3ccccc3-c3ccccc32)cc1OC | inactive | –

Structure (SMILES) | Potency | activity, negative = inhibition
COc1cccc(N(CC(=O)NC2CCCC2)C(=O)Cn2nnc(-c3ccc(C)o3)n2)c1 | inactive | –
COc1cccc(/C=C2\C=C(c3ccc(C)cc3)OC2=O)c1OC(C)=O | inactive | –
Cc1ccc(-c2nc(SCc3ccc(Br)cc3)n3[nH]c(=O)cc3n2)cc1 | inactive | –
O=C(OCc1nc2ccccc2[nH]1)C1CCCCC1 | inactive | –
COc1ccc(/C(C)=N/NC(=O)c2ccc3nc[nH]c3c2)cc1 | inactive | –
O=C(Nc1ccc2c(c1)OCO2)c1cc(-c2cccc(Cl)c2)on1 | inactive | –
N#C/C(=C\c1ccccc1C(F)(F)F)C(=O)Nc1ccccc1F | inactive | –
CCOC(=O)N1CCN(CCC(=O)Nc2cc(OC)ccc2OC)CC1 | inactive | –
COc1ccc2c(c1)N(C)/C(=C1/SC(=S)N(NC(C)=O)C1=O)S2 | 70.8 µM (active) | –
COc1ccccc1-n1c(=S)[nH]c2c(sc(=S)n2-c2ccc(C)cc2C)c1=O | 7.94 µM (active) | –
S=C(NCc1ccc(Cl)cc1)NC1CCCCC1 | inactive | –
CSc1ccccc1NC(=O)CCS(=O)(=O)c1nc(-c2cccs2)cc(C(F)(F)F)n1 | 3.16 µM (active) | –
CCNC(=O)CSc1nc(-c2ccccc2)cs1 | inactive | –
Cc1cccc(Cn2c(SCCO)nc3c2c(=O)n(C)c(=O)n3C)c1 | inactive | –
CN(C)/N=C/c1cn(-c2ccccc2)nc1-c1cccnc1 | 56.2 µM (active) | –
COc1ccc(/C=C/c2nc(C#N)c(NCc3ccc(F)cc3)o2)cc1OC | inactive | –
O=C(CCc1ccccc1)Nc1nn[nH]n1 | inactive | –
CCOc1ccc(C(=O)COC(=O)c2ccc(-n3cnnn3)cc2)cc1 | inactive | –
CCN(CC)CCCNC(=O)c1cc(-c2cccc(Cl)c2)on1 | inactive | –
CCOC(=O)c1ccccc1NC(=O)c1sc2nc(-c3ccc(F)cc3)cn2c1C | inactive | –
CC(=O)N[C@@H](C)C(=O)N1CCC(n2nccc2NC(=O)CCCc2ccccc2)CC1 | inactive | –
COc1ccc(CCNCc2c(C(=O)O)c(C)n(Cc3cccc(C)c3)c2C)cc1OC | inactive | –
Nc1c(N(Cc2ccco2)C(=O)c2cccc(F)c2)c(=O)[nH]c(=O)n1Cc1ccccc1 | – | -3.15% [at 12.7 µM]
O=C(O)CCC(=O)N(Cc1cccs1)Cc1cccs1 | 50.1 µM (active) | –
CCN(CC)P(=O)(/C(Cl)=C\Nc1c(C)n(C)n(-c2ccccc2)c1=O)N(CC)CC | 31.6 µM (active) | –

Structure (SMILES) | Potency | activity, negative = inhibition
CC(C)c1ccc(NC(=O)Cn2nnc(C(=O)NCCc3ccccc3)c2N)cc1 | inactive | –
COc1cc(/C(=C/c2ccccc2)c2ccccc2)c2c(c1)oc1ccccc12 | inactive | –
CCN(CC)S(=O)(=O)c1ccc(N2CCOCC2)c(C(=O)O)c1 | inactive | –
CC(=O)NNC1=Nc2ccccc2N(C)C(C)C1 (centres undefined) | 31.6 µM (active) | –
CC1CCN(C(=O)CCNC(=O)c2ccccc2)CC1 | inactive | –
O=C(NCCCNCc1ccccc1)c1ccc(/C=N/O)nc1 | 14.1 µM (active) | –
CCN1CCN(c2cc(C)c3cc(NC(=O)c4cc(Cl)ccc4OC)ccc3n2)CC1 | inactive | –
CC1(C(=O)NCCc2c[nH]c3ccccc23)C=CC2(CCCCC2)N1C(=O)c1ccccc1 (centres undefined) | 79.4 µM (active) | –
COc1cccc(NS(=O)(=O)c2ccc(-c3coc(C)n3)cc2)c1 | inactive | –
COc1cc2c(cc1OC)C(c1ccc(C)o1)CC(=O)N2 (centres undefined) | 20 µM (active) | –
COCCn1c(C)cc(C(=O)COC(=O)/C=C/c2cccc(OC)c2)c1C | 44.7 µM (active) | –
Cc1cc(Cl)c2oc(C(=O)NC(C)c3ccncn3)c(C)c2c1 (centres undefined) | inactive | –
O=C(Nc1cccnc1)c1cc(Cl)ccc1Cl | inactive | –
COc1ccc2sc(-c3ccc(N(C)C)cc3)c(C#CCO)c2c1 | – | 8.02% [at 0.501 µM]
CC(C)N1CCC(=NNc2ccc([N+](=O)[O-])cc2S(=O)(=O)N2CCOCC2)CC1 | 15.8 µM (active) | –
CCCC1C(=O)N2C(N(C)C)=Nc3ccc(C)cc3N2C1=O (centres undefined) | 3.55 µM (active) | –
Cc1cccn2c(=O)c(C(=O)NC(C)c3ccccc3)cnc12 (centres undefined) | inactive | –
CCCCN(C(=O)C1CCC1)c1c(N)n(Cc2ccccc2)c(=O)[nH]c1=O | – | -8.06% [at 12.7 µM]
COc1ccccc1NC(=O)CSC1=Nc2ccccc2C2=NC(CC(=O)NCc3cccs3)C(=O)N12 (centres undefined) | inactive | –
O=C(NCc1ccc(F)cc1)c1ccc2nc(N3CCCCC3)sc2c1 | inactive | –
COCCN1C(=O)C(=O)/C(=C(/O)c2ccc(S(=O)(=O)N3CCCCC3)cc2)C1c1ccc(OC)c(OC)c1 (centres undefined) | inactive | –
Cc1cc(C(C)(C)C)cc(S(=O)(=O)Nc2ccc(C(=O)O)cc2)c1C | – | -12.7% [at 102 µM]
CCOC(=O)CNC(=O)c1nn(-c2cccc(OC)c2)c(=O)c2ccccc12 | inactive | –
CC(C)(C)c1nc(NCC2CCCO2)c2nnn(Cc3ccccc3)c2n1 (centres undefined) | inactive | –

From PubChem BioAssay AID504332 (National Center for Advancing Translational Sciences (NCATS), 2011)
